In PubChem BioAssay (NCATS):
Results filed as inconclusive are left out. Active and inactive are the calls of the source. Calls come from the whole dose curve; as a rule, active = well fitted inhibition curve with a large enough effect; inconclusive = small, poorly fitted or top-dose-only effect; inactive = flat fitted curve, though single readings scatter.

Legend:
Assay in all cases: qHTS profiling for inhibitors of Plasmodium falciparum proliferation (AID 504749); note: nearly all actives have a fitted effect of over 60% in size
Conditions in all cases: P. falciparum in erythrocytes, SYBR Green DNA, 72 h; series mostly up to 28.7 µM
CP250 = tested on: CP250
Summary of the method: (§1)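 P. falciparum-infected erythrocytes (0.3% parasitemia, 2.5% hematocrit final) were exposed to compounds for 72 h at 37 C in 5% CO2, then lysed with SYBR Green buffer overnight at room temperature; parasite DNA fluorescence was normalized to artemisinin and DMSO controls.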

CP252 = tested on: CP252
Summary of the method: as §1

CP256 = tested on: CP256
Summary of the method: as §1

CP260 = tested on: CP260
Summary of the method: as §1

CP262 = tested on: CP262
Summary of the method: as §1

CP265 = tested on: CP265
Summary of the method: as §1

CP266 = tested on: CP266
Summary of the method: as §1

CP268 = tested on: CP268
Summary of the method: as §1

CP269 = tested on: CP269
Summary of the method: as §1

CP286 = tested on: CP286
Summary of the method: as §1

CP291 = tested on: CP291
Summary of the method: as §1

CP297 = tested on: CP297
Summary of the method: as §1

CP305 = tested on: CP305
Summary of the method: as §1

CP315 = tested on: CP315
Summary of the method: as §1

CP325 = tested on: CP325
Summary of the method: as §1

CP329 = tested on: CP329
Summary of the method: as §1

CP335 = tested on: CP335
Summary of the method: as §1

DFO2036 = tested on: DFO2036
Summary of the method: as §1

DIV14 = tested on: DIV14
Summary of the method: as §1

DIV17 = tested on: DIV17
Summary of the method: as §1

Measured: Potency

NC(=S)NS(=O)(=O)c1ccc(N)cc1
inactive: all assays above

FC(F)(F)C(F)(F)C(F)(F)C(F)(F)C(F)(F)F
not listed: DIV14
inactive: all other assays above

O=C(O)COc1ccc(CCNS(=O)(=O)c2ccccc2)s1
inactive: all assays above

COC(=O)c1ccccc1O
inactive: all assays above

CC1=CC(=O)NS(=O)(=O)O1
inactive: all assays above

Cc1cc(C)c(NC(=O)C[C@H](CC(=O)O)c2cccc3ccccc23)c(C(=O)N2CCC3(CCCC3)CC2)c1
inactive: all assays above

CCCCCCCCCCCCOCCCN
inactive: all assays above

NC(=O)[C@H]1O[C@@H](O)[C@H](O)[C@@H](O)[C@@H]1O
inactive: all assays above

CN[C@@H]1[C@H](O[C@H]2[C@H](O[C@H]3[C@H](O)[C@@H](O)[C@H](N=C(N)N)[C@@H](O)[C@@H]3N=C(N)N)O[C@@H](C)[C@]2(O)C=O)O[C@@H](CO)[C@H](O)[C@H]1O
inactive: all assays above

CN1C(=O)OC(C)(C)C1=O
inactive: all assays above

Cc1cc(=O)c(C(=O)N[C@@H](C(=O)N[C@@H]2C(=O)N3C(C(=O)O)=C(CSc4nnnn4C)CS[C@H]23)c2ccc(O)cc2)c[nH]1
inactive: all assays above

CCCc1ccc(C(=O)O)cc1
inactive: all assays above

C[C@H](O)CN(C)C
inactive: all assays above

COC(=O)CC[C@H](N)C(=O)O
inactive: all assays above
